Targets with a hit are over-represented here; the source holds about 8,800 in all. About 0.5% of all pairs of compound and target were hits.
Assays:
Experiment in all cases: log2 fold change, soluble protein after heating vs DMSO (PISA); higher = thermal stabilisation; K562 lysate, 10 uM; active = over 0.2 and 3.5 SD of the protein, either way, in both replicates (recomputed)
[1] = compound: CN1CC[C@H](c2c(O)cc(O)c3c(=O)cc(-c4ccccc4Cl)oc23)[C@H](O)C1 [alvocidib]
Method in brief: (§1)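 K562 pellets were dounce-homogenised in PBS pH 7.4 with 1 mM MgCl2, and the crude extract at 1 mg/mL protein was treated with 10 μM compound for 30 min. Aliquots were heated for 3 min across 48°C-58°C, pooled, and brought to 0.5% NP-40 at 4°C; soluble protein was the supernatant after 21,000xg for 90 min. Soluble protein was quantified by TMTpro 16plex LC-MS/MS with channel sums equalised, and reported as log2 fold change in thermal stability against DMSO controls, with values from duplicates.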

[2] = compound: CN1CCc2c(c3ccccc3n2Cc2ccc(C(=O)NO)cc2)C1 [Tubastatin A]
Method in brief: as §1

[3] = compound: CNC(=O)C1=CC=CC=C1NC2=NC(=NC=C2Cl)NC3=C(C=C(C=C3)N4CCOCC4)OC
Method in brief: as §1

[4] = compound: CNC(=O)c1ccc(Nc2ncc(C(F)(F)F)c(NCc3nccnc3N(C)S(C)(=O)=O)n2)cc1 [defactinib]
Method in brief: as §1

[5] = compound: CNc1nc(-c2ccc3c(N)n[nH]c3c2)cc(N2C[C@@H](C(=O)NC3CCCCC3)CC[C@H]2C)n1
Method in brief: as §1

[6] = compound: COC(=O)N[C@@H](C)CNc1nccc(-c2cn(C(C)C)nc2-c2cc(Cl)cc(NS(C)(=O)=O)c2F)n1 [encorafenib]
Method in brief: as §1

[7] = compound: COC(=O)[C@H](CCSC)NC(=O)C1=C(C=C(C=C1)NC[C@H](CS)N)C2=CC=CC=C2
Method in brief: as §1

[8] = compound: COc1cc(Nc2ncc3c(n2)-c2ccc(Cl)cc2C(c2c(F)cccc2OC)=NC3)ccc1C(=O)O [alisertib]
Method in brief: as §1

[9] = compound: COc1cc2nc(-c3cc(F)ccc3O)nc(N[C@@H]3CNC[C@H]3C(C)(C)O)c2cc1OC
Method in brief: as §1

[10] = compound: COc1cc2ncnc(Nc3ccc(F)c(Cl)c3)c2cc1OCCCN1CCOCC1 [gefitinib]
Method in brief: as §1

[11] = compound: CS(=O)(=O)CCNCc1ccc(-c2ccc3ncnc(Nc4ccc(OCc5cccc(F)c5)c(Cl)c4)c3c2)o1 [lapatinib]
Method in brief: as §1

[12] = compound: CS(=O)(=O)N1CCN(Cc2cc3nc(-c4cccc5[nH]ncc45)nc(N4CCOCC4)c3s2)CC1 [pictilisib]
Method in brief: as §1

[13] = compound: C[C@@H](Oc1cc(-c2cnn(C3CCNCC3)c2)cnc1N)c1c(Cl)ccc(F)c1Cl [crizotinib]
Method in brief: as §1

[14] = compound: C[C@H](C1=CC=C(C=C1)C(=O)NC2=C3C=CNC3=NC=C2)N
Method in brief: as §1

[15] = compound: C[C@H](Nc1ncnc2nc[nH]c12)c1cc2cccc(Cl)c2c(=O)n1-c1ccccc1 [duvelisib]
Method in brief: as §1

[16] = compound: Cc1cc(Nc2cc(CN3CCOCC3)c3nc(C)c(Cc4ccc(Cl)cc4F)n3n2)n[nH]1 [gandotinib]
Method in brief: as §1

[17] = compound: Cc1cc(Nc2cc(N3CCN(C)CC3)nc(Sc3ccc(NC(=O)C4CC4)cc3)n2)n[nH]1 [tozasertib]
Method in brief: as §1

[18] = compound: Cc1ccc(-n2nc(C(C)(C)C)cc2NC(=O)Nc2ccc(OCCN3CCOCC3)c3ccccc23)cc1 [doramapimod]
Method in brief: as §1

[19] = compound: Cc1ccc(NC(=O)c2ccc(CN3CC[C@H](N(C)C)C3)c(C(F)(F)F)c2)cc1Nc1nccc(-c2cncnc2)n1 [bafetinib]
Method in brief: as §1

[20] = compound: Cc1cccc(CC(=O)N2CCc3c2ccc(-c2cn(C)c4ncnc(N)c24)c3F)n1
Method in brief: as §1

Measured: log2 fold change

NOSTRIN (UniProt Q8IVI9)
Sequence of UniProt Q8IVI9 (Q8IVI9 whole entry, looked up): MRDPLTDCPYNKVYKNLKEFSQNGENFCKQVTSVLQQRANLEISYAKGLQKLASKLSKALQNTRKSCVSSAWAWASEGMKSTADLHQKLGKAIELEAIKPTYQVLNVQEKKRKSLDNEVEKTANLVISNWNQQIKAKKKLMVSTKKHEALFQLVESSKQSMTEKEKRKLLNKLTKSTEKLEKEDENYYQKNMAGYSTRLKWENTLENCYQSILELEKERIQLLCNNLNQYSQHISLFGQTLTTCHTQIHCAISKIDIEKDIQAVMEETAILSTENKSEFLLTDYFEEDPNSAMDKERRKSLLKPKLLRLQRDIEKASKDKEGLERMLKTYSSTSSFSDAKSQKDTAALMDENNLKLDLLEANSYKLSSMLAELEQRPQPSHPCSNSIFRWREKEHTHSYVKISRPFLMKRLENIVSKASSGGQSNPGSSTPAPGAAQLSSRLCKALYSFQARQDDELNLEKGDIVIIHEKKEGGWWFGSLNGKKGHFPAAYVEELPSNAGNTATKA
inactive: [1] -0.009 | [3] 0.027 | [4] 0.07 | [5] 0.061 | [6] -0.112 | [7] 0.11 | [8] -0.019 | [9] 0 | [10] 0.004 | [11] -0.022 | [12] -0.011 | [13] 0.06 | [14] 0.017 | [15] 0.047 | [16] -0.047 | [17] 0.058 | [18] -0.03 | [19] -0.078 | [20] -0.012
active: [2] -0.35

NFATC2 (UniProt Q13469)
inactive: [1] -0.12 | [2] -0.118 | [3] 0.021 | [4] -0.028 | [5] 0.06 | [6] 0.004 | [7] 0.1 | [8] -0.047 | [9] -0.007 | [10] -0.025 | [11] -0.003 | [12] 0.03 | [13] -0.021 | [14] 0.085 | [15] -0.017 | [16] 0.133 | [17] 0 | [18] 0.059 | [19] -0.02 | [20] 0.117

N4BP2 (UniProt Q86UW6)
Sequence of UniProt Q86UW6 (Q86UW6 whole entry, looked up): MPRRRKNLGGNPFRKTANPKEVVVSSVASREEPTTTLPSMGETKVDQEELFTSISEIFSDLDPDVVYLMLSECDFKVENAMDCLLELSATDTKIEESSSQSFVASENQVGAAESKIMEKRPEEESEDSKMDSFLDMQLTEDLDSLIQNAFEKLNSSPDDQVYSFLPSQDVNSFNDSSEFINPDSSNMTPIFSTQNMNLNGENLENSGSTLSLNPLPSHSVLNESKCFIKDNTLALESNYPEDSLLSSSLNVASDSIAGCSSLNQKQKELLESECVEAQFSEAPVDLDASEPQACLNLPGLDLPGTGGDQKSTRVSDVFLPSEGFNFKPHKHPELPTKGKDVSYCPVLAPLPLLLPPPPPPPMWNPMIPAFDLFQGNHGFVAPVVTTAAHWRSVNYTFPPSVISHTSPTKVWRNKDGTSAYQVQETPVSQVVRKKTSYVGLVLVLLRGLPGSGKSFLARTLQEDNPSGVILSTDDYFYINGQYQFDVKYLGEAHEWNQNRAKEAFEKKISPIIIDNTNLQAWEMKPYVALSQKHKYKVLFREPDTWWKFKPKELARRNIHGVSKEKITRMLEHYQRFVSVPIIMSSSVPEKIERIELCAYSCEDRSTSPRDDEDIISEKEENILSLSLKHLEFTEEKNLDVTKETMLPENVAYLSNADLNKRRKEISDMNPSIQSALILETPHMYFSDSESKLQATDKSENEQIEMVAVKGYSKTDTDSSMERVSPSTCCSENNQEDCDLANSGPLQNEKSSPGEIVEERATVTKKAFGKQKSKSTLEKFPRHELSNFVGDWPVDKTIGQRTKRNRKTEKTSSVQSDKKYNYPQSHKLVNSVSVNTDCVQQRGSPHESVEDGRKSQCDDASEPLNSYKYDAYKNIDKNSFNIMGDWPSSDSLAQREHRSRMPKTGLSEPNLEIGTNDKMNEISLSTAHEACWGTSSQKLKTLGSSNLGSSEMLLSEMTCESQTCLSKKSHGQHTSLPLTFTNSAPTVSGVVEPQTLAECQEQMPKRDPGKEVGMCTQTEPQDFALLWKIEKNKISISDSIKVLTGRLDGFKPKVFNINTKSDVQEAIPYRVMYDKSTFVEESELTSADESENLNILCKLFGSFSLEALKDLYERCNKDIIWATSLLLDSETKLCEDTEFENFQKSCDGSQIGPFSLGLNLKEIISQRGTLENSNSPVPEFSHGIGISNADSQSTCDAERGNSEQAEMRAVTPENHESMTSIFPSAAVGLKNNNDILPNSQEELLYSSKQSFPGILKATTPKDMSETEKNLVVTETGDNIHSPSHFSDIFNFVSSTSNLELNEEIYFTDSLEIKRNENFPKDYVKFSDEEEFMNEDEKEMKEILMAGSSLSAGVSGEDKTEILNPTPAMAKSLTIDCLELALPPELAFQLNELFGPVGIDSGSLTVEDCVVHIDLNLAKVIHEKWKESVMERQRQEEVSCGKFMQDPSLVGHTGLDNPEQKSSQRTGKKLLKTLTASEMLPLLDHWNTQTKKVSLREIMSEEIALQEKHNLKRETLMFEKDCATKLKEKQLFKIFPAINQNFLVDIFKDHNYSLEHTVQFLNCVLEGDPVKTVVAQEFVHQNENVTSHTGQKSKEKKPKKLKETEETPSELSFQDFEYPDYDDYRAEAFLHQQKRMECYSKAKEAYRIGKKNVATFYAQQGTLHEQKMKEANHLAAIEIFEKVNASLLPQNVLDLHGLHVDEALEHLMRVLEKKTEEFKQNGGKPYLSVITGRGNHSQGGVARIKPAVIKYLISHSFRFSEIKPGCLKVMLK
active: [14] -0.236
inactive: [1] 0.063 | [2] -0.17 | [3] 0.052 | [4] 0.021 | [5] -0.004 | [6] 0.06 | [7] 0.003 | [8] 0.016 | [9] 0 | [10] -0.005 | [11] 0.003 | [12] 0.054 | [13] 0.002 | [15] 0.028 | [16] 0.014 | [17] -0.032 | [18] -0.015 | [19] -0.038 | [20] 0.149

NSL1 (UniProt Q96IY1)
Sequence of UniProt Q96IY1 (Q96IY1 whole entry, looked up): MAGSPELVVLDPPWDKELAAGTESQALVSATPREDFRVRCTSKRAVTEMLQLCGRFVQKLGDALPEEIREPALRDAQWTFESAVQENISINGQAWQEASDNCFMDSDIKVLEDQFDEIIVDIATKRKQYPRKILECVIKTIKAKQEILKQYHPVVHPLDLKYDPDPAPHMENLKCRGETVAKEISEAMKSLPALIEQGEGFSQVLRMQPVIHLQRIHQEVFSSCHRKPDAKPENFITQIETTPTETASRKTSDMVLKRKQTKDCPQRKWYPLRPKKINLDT
inactive: [1] -0.026 | [2] -0.084 | [3] 0.016 | [4] 0.034 | [5] -0.004 | [6] -0.055 | [7] 0.094 | [8] 0.019 | [9] -0.014 | [10] -0.004 | [11] -0.003 | [12] -0.032 | [13] 0.051 | [14] 0.001 | [15] -0.033 | [16] 0.094 | [17] -0.01 | [18] -0.047 | [19] 0.034 | [20] 0.006

NAA35 (UniProt Q5VZE5)
Sequence of UniProt Q5VZE5 (Q5VZE5 whole entry, looked up): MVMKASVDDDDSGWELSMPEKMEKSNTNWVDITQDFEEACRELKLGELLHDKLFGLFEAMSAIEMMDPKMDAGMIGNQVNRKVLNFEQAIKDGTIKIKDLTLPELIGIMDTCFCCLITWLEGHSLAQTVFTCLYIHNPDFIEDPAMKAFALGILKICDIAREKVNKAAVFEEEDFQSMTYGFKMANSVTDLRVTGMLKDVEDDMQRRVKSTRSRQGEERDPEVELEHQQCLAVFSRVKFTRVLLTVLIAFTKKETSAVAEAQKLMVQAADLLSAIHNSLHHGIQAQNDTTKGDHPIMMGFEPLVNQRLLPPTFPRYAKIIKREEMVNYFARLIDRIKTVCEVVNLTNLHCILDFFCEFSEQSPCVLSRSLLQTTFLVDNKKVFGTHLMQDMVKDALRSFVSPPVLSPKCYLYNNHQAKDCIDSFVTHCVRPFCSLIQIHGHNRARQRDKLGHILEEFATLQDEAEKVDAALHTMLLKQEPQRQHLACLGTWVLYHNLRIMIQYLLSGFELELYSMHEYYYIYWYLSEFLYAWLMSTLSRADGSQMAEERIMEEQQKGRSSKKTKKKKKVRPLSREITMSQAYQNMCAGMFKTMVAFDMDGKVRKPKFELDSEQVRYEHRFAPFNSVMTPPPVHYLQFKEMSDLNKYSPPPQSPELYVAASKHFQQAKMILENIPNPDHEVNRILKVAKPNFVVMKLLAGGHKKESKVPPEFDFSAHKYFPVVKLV
inactive: [1] 0.018 | [2] -0.056 | [3] -0.007 | [4] 0.034 | [5] 0 | [6] 0.01 | [7] -0.001 | [8] -0.026 | [9] -0.006 | [10] -0.008 | [11] 0.009 | [12] 0.032 | [13] -0.031 | [14] 0.082 | [15] -0.007 | [16] -0.042 | [17] -0.003 | [18] 0.031 | [19] -0.057 | [20] -0.022

NCAPG (UniProt Q9BPX3)
Sequence of UniProt Q9BPX3 (Q9BPX3 whole entry, looked up): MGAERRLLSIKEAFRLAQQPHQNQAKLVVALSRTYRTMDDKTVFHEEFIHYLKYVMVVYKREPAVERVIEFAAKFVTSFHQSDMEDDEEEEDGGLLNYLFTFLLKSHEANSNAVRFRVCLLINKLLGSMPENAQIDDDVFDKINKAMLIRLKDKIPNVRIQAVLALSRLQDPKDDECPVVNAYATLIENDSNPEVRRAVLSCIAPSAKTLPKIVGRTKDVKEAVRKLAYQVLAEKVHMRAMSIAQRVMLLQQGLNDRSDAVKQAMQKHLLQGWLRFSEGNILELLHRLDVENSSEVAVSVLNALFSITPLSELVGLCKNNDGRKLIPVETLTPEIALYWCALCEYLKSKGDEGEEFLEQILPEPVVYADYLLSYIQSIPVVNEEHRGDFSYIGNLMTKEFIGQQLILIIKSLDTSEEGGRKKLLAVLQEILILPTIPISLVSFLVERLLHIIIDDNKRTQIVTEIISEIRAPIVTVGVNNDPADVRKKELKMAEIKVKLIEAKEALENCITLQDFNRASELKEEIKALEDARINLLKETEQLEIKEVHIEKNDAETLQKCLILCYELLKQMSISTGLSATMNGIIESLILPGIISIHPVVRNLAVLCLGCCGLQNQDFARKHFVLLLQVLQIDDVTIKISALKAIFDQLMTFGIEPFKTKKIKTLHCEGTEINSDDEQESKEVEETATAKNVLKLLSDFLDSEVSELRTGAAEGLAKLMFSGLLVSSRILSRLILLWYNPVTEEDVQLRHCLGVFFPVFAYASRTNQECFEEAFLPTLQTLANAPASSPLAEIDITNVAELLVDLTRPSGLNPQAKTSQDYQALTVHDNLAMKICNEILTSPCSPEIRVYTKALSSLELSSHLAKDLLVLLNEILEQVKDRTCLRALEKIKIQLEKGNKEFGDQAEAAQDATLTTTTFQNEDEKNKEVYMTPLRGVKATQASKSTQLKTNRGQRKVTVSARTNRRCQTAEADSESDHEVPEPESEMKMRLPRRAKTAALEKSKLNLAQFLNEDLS
inactive: [1] 0.003 | [2] -0.113 | [3] 0.011 | [4] 0.024 | [5] 0.01 | [6] -0.01 | [7] 0.094 | [8] 0.007 | [9] -0.01 | [10] 0.003 | [11] -0.029 | [12] 0 | [13] -0.074 | [14] -0.028 | [15] -0.007 | [16] -0.094 | [17] -0.011 | [18] 0.026 | [19] -0.035 | [20] 0.011

MSH6 (UniProt P52701)
inactive: [1] -0.021 | [2] -0.17 | [3] 0.009 | [4] 0.012 | [5] -0.032 | [6] 0.019 | [7] 0.105 | [8] 0.003 | [9] -0.011 | [10] -0.023 | [11] -0.004 | [12] -0.005 | [13] -0.076 | [14] -0.003 | [15] 0.014 | [16] -0.087 | [17] 0.013 | [18] 0.037 | [19] -0.051 | [20] 0.022

PARP14 (UniProt Q460N5)
inactive: [1] 0.009 | [2] -0.238 | [3] -0.15 | [4] -0.007 | [5] -0.09 | [6] 0.021 | [7] 0.082 | [8] -0.127 | [9] 0 | [10] -0.014 | [11] -0.018 | [12] -0.057 | [13] -0.154 | [14] 0.148 | [15] -0.13 | [16] -0.123 | [17] -0.013 | [18] -0.013 | [19] -0.081 | [20] 0

— the supplement of paper PMC10849652
